PubChem BioAssay AID1851 (National Center for Advancing Translational Sciences (NCATS), 2009)
In all, about 16,000 compounds went through this assay and about 4,000 (25%) were called active. Roughly 26% stayed inconclusive and do not appear here. These entries were drawn from the full list. Unmarked numbers belong to inactive results. Calls follow the shape of the dose curve; as a rule, active = well fitted curve in the direction sought with a large enough effect; inconclusive = small, poorly fitted or top-dose-only effect, or effect the other way; inactive = no such curve, though single readings can be large or run the other way.

The compounds below were run against Cytochrome P450 2C9 (Homo sapiens) (UniProt P11712) (assay: Cytochrome panel assay with activity outcomes). Conditions: recombinant CYP, pro-luciferin dealkylation, luminescence, p450-cyp2c9; series mostly up to 57.1 µM; activity, negative = inhibition: at the top concentration.
% is scaled to controls: 0 for no effect and ±100 for the full control effect.

Chain of Cytochrome P450 2C9 (Homo sapiens) (P11712 whole entry, looked up): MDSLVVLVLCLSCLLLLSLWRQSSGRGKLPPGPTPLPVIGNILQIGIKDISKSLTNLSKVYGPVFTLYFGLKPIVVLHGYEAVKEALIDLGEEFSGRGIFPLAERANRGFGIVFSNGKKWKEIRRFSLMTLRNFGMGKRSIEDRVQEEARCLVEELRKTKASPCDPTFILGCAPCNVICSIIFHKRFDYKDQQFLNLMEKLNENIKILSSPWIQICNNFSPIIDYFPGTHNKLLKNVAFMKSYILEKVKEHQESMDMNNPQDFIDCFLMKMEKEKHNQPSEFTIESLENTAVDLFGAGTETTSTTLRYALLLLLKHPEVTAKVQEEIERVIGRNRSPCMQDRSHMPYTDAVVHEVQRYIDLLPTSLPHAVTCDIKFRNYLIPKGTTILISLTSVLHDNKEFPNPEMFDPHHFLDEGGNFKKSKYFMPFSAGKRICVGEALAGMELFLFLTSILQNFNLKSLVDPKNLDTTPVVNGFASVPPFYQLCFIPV

SMILES | activity, negative = inhibition | AC50
Cc1cnc(CNc2ncnc3ccc(-c4ccoc4)cc23)cn1 | 11.8% [at 2.29 µM] | –
O=C(NCC1COc2ccccc2O1)C1C2C=CC3(CN(Cc4cccs4)C(=O)C13)O2 (stereo unspecified) | – | 31.6 µM (active)
Cc1ccc(NC(=O)/C(=C\c2ccc3c(c2)OCO3)NC(=O)c2ccco2)cc1 | – | 3.55 µM (active)
O[C@H](C[C@@H]1CCCCN1)c1ccc2c(c1)oc1ccccc12 | -4.01% [at 11.4 µM] | –
O=S(=O)(c1ccc(Br)cc1)N1CCN(S(=O)(=O)c2ccc(Br)cc2)CC1 | 25.6% [at 11.4 µM] | –
CCOC(=O)C1CCCN(C(=O)C2CCN(S(=O)(=O)N3CCC4(CC3)OCCO4)CC2)C1 (stereo unspecified) | – | inactive
COCC(=O)O[C@]1(CCN(C)CCCc2nc3ccccc3[nH]2)CCc2cc(F)ccc2[C@@H]1C(C)C | 13.1% | –
Cc1ccc(-c2nc3ccccc3o2)cc1NC(=O)Cc1cccs1 | -19.9% | –
Cc1ccc(C(C(=O)NCc2ccco2)N(C(=O)CNC(=O)c2cccs2)c2ccc(C)cc2C)cc1 (stereo unspecified) | – | 0.447 µM (active)
Cc1ccc(NC(=O)c2sc3ccccc3c2Cl)nc1 | -9.76% | –
CCOC(=O)c1cc(-c2ccccc2)sc1NC(=O)C(C)(C)C | -29.5% | –
Nc1nc(-c2cccs2)cs1 | -11.3% | –
CCOC(=O)c1nnc(-c2ccccc2)nc1NCc1ccccc1 | – | 25.1 µM (active)
COc1ccccc1CN(Cc1cc2cc3c(cc2[nH]c1=O)OCCO3)Cc1nnnn1Cc1ccco1 | – | 12.6 µM (active)
N=c1n(-c2ccccc2)c(O)cc(=O)n1-c1ccccc1 | -18.2% | –
C/C(=N\OC(=O)NC1CCCCC1)c1sc(-c2ccccc2)nc1C | – | 11.2 µM (active)
CSc1ccc(NC(=O)Nc2cc(C)ccn2)cc1 | -15.6% [at 11.4 µM] | –
CO/N=C(/CNC(=O)c1cccc(Cl)c1)c1ccc(Cl)cc1 | – | 3.55 µM (active)
ClC(=Nc1cccc2ccccc12)N(c1ccccc1)c1ccccc1 | – | 3.16 µM (active)
Cc1cn2c(-c3ccncc3)nnc2s1 | -23.3% | –
CCOC(=O)Cn1c(CN(Cc2ccccc2)Cc2ccccc2)nc2c1c(=O)[nH]c(=O)n2C | – | 14.1 µM (active)
Cc1cc(CSc2ccccc2)ccc1NC(=O)COc1ccccc1 | -23.7% | –
O=C(c1csnn1)N1CCC[C@@]2(CCN(Cc3nccs3)C2)C1 | -2.79% | –
COc1ccc(-n2c(=O)[nH]cc(C(=O)Nc3ccc4c(c3)OCCO4)c2=O)cc1 | – | 7.08 µM (active)
Cc1cccc(C)c1OC[C@@H](N)C(C)C | -6.12% | –
Cc1ccc(C(=O)NNC(=O)c2cc3cc4ccccc4nc3s2)cc1 | -26% | –
